Results filed as inconclusive are left out. Calls of active or inactive are those of the source. Rule for the calls: active = hit-call score of the fitted dose curve at least 0.9, where 1 is the maximum; inconclusive = response in the unintended direction; inactive = score below 0.9.
Key:
[1] = target: guinea pig Leukotriene D4 Receptor (LTD4), CYSLTR1 (gene 100135514) (UniProt Q2NNR5); experiment: NVS_GPCR_gLTD4: NovaScreen (NVS) G Protein-Coupled Receptor Assay for guinea pig Leukotriene D4 Receptor (LTD4) (AID 2283248)
guinea pig Leukotriene D4 Receptor (LTD4), CYSLTR1 (gene 100135514), sequence (Q2NNR5 whole entry, looked up): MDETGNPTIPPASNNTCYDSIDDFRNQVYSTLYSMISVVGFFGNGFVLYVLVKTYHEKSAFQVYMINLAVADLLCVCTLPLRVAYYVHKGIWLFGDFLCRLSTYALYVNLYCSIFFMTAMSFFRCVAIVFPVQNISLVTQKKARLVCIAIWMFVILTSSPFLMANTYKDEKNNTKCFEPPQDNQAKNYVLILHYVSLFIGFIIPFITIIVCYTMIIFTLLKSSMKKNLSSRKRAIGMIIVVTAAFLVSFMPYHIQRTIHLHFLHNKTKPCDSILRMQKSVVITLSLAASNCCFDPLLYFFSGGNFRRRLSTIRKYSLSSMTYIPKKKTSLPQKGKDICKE
Outline: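 Radioligand displacement on guinea pig lung membranes, 1 h incubation, filtration and scintillation counting; DMSO as negative control. Duplicate 25 uM primary screen, then singleton concentration-response up to 50 uM.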

[2] = tested on: guinea pig Muscarinic, Peripheral (Mperiperal) Receptor, Non-selective Binding, gene 100379235; experiment: NVS_GPCR_gMPeripheral_NonSelective: NovaScreen (NVS) G Protein-Coupled Receptor Assay for guinea pig Muscarinic, Peripheral (Mperiperal) Receptor, Non-selective Binding (AID 2283250)
Outline: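 Guinea pig bladder membranes, radioligand binding read 1 h after dosing by filter scintillation counting; loss of signal vs DMSO. Primary duplicate screen at 25 uM, then concentration-response up to 50 uM.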

[3] = target: human Serotonin, 5-Hydroxytryptamine Receptor 5A (5HT5A), HTR5A (gene 3361) (UniProt P47898); experiment: NVS_GPCR_h5HT5A: NovaScreen (NVS) G Protein-Coupled Receptor Assay for human Serotonin, 5-Hydroxytryptamine Receptor 5A (5HT5A) (AID 2283251)
human Serotonin, 5-Hydroxytryptamine Receptor 5A (5HT5A), HTR5A (gene 3361), sequence (P47898 whole entry, looked up): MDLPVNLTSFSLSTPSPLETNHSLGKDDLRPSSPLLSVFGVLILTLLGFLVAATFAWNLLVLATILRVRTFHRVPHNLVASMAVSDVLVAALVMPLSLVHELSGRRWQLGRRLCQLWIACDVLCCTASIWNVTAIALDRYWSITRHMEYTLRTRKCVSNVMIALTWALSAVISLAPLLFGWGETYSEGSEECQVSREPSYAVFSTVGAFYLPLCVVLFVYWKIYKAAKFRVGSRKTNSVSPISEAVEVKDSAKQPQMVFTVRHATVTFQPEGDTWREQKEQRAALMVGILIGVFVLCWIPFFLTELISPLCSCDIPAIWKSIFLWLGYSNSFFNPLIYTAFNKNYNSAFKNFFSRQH
Outline: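 Cell-free radioligand displacement binding on HEK293-derived membrane protein, 1 h incubation, filter-based scintillation counting. Primary screen in duplicate at 25 uM, actives followed in concentration series; loss of signal fitted versus DMSO.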

[4] = target: human Serotonin, 5-Hydroxytryptamine Receptor 6 (5HT6), HTR6 (gene 3362) (UniProt P50406); experiment: NVS_GPCR_h5HT6: NovaScreen (NVS) G Protein-Coupled Receptor Assay for human Serotonin, 5-Hydroxytryptamine Receptor 6 (5HT6) (AID 2283253)
human Serotonin, 5-Hydroxytryptamine Receptor 6 (5HT6), HTR6 (gene 3362), sequence (P50406 whole entry, looked up): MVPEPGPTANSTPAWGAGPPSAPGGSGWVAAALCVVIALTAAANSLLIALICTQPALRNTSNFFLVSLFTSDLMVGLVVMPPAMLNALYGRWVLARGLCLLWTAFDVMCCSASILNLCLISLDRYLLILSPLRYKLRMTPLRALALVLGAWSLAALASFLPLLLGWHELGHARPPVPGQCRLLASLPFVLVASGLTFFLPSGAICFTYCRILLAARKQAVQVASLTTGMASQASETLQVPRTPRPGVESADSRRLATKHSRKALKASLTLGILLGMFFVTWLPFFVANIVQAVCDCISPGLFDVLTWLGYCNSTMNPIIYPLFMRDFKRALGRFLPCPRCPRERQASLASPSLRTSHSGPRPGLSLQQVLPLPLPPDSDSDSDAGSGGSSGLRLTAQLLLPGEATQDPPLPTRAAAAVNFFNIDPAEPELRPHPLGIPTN
Outline: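 Radioligand binding to 5HT6 in HEK293-derived membranes, cell-free, 1 h after dosing; bound ligand measured by filter-based scintillation counting. Primary screen in duplicate at 25 uM; actives retested in concentration series.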

[5] = target: human Serotonin, 5-Hydroxytryptamine Receptor 7 (5HT7), HTR7 (gene 3363) (UniProt P34969); experiment: NVS_GPCR_h5HT7: NovaScreen (NVS) G Protein-Coupled Receptor Assay for human Serotonin, 5-Hydroxytryptamine Receptor 7 (5HT7) (AID 2283255);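 note: hits reduce specific radioligand binding relative to DMSO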
human Serotonin, 5-Hydroxytryptamine Receptor 7 (5HT7), HTR7 (gene 3363), sequence (P34969 whole entry, looked up): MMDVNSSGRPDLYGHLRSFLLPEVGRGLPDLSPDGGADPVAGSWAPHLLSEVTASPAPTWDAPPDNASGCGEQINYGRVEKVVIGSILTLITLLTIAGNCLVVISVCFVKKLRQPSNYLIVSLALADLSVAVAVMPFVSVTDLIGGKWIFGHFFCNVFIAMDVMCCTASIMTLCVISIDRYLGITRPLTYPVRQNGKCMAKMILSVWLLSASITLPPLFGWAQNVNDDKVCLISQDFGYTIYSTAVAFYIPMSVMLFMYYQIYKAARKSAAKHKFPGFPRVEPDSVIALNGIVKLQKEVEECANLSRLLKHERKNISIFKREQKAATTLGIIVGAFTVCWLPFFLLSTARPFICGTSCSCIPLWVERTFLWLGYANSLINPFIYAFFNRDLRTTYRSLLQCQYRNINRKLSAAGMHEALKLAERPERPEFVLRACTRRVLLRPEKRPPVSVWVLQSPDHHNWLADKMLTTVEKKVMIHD
Outline: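 Radioligand displacement on membranes from CHO cells expressing human 5HT7, 1 h incubation, filter-based scintillation counting. Primary screen used a single 25 uM concentration in duplicate; actives were followed up in concentration series.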

[6] = target: human Adrenergic, Beta 1 Receptor (Adrb1), ADRB1 (gene 153) (UniProt P08588); experiment: NVS_GPCR_hAdrb1: NovaScreen (NVS) G Protein-Coupled Receptor Assay for human Adrenergic, Beta 1 Receptor (Adrb1) (AID 2283258)
Outline: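 Cell-free radioligand displacement on receptor from human neuroepithelioma cells; 2 h after dosing, filter-based scintillation counting. Primary screen in duplicate at 25 uM, actives retested in concentration series; loss of signal vs DMSO baseline.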

[7] = target: human Adrenergic, Alpha 2c Receptor (Adra2C), ADRA2C (gene 152) (UniProt P18825); experiment: NVS_GPCR_hAdra2C: NovaScreen (NVS) G Protein-Coupled Receptor Assay for human Adrenergic, Alpha 2c Receptor (Adra2C) (AID 2283259)
human Adrenergic, Alpha 2c Receptor (Adra2C), ADRA2C (gene 152), sequence (P18825 whole entry, looked up): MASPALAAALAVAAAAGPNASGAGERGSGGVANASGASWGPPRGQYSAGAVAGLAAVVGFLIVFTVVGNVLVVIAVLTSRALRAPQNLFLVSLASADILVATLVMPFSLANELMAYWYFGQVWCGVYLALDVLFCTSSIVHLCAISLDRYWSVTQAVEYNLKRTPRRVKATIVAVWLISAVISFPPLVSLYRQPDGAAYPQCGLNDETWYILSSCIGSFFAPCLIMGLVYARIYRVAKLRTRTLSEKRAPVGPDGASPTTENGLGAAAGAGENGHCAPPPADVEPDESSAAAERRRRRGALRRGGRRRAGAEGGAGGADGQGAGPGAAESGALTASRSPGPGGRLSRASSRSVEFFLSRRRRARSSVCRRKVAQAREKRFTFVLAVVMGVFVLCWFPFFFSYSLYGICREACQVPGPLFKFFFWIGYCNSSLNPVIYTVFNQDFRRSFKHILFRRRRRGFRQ
Outline: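 Radioligand binding on Sf9-expressed receptor membranes, 1 h after chemical dosing, filter-based scintillation read-out. Loss of binding fitted positively versus DMSO; primary duplicate screen at 25 uM, actives retested in concentration series.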

[8] = target: Beta-2 adrenergic receptor (Homo sapiens) (UniProt P07550); experiment: NVS_GPCR_hAdrb2: NovaScreen (NVS) G Protein-Coupled Receptor Assay for human Adrenergic, Beta 2 Receptor (Adrb2) (AID 2283261)
Beta-2 adrenergic receptor (Homo sapiens), sequence (P07550 whole entry, looked up): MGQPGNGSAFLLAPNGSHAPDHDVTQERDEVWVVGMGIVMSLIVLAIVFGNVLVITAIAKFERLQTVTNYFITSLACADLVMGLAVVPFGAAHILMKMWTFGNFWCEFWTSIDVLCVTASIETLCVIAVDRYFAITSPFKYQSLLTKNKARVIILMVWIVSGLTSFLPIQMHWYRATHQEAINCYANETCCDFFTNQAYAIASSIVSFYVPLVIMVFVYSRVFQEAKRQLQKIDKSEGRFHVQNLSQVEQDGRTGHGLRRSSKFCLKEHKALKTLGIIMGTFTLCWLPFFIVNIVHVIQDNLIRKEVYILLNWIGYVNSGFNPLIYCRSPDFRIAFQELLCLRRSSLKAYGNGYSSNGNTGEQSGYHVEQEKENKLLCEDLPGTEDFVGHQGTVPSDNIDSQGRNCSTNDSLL
Outline: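 Filter-based radioligand binding using receptor prepared from CHO cells, 1 h incubation, scintillation counting. Primary screen in duplicate at 25 uM, actives retested in concentration series; loss of binding relative to DMSO.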

[9] = target: Type-1 angiotensin II receptor (Homo sapiens) (UniProt P30556); experiment: NVS_GPCR_hAT1: NovaScreen (NVS) G Protein-Coupled Receptor Assay for human Angiotensin II receptor type 1 (AT1) (AID 2283263)
Type-1 angiotensin II receptor (Homo sapiens), sequence (P30556 whole entry, looked up): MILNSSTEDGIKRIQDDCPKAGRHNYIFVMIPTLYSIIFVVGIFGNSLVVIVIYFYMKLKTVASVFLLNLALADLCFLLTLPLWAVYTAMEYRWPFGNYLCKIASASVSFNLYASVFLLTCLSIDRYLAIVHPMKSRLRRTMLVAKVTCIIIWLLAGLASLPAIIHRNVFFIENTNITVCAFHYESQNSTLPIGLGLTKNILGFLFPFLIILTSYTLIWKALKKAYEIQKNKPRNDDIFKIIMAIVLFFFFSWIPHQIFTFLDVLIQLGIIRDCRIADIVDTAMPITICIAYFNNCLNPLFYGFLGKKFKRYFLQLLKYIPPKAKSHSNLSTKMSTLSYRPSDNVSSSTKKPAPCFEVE
Outline: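 Membranes from KAN-TS cells; radioligand competitive displacement, 3 h, filtration and scintillation counting. Single-point duplicate screen at 25 uM, then concentration-response up to 50 uM for hits; loss of signal fitted versus DMSO.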

[10] = target: human Serotonin, 5-Hydroxytryptamine Receptor 2A (5HT2A), HTR2A (gene 3356) (UniProt P28223); experiment: NVS_GPCR_h5HT2A: NovaScreen (NVS) G Protein-Coupled Receptor Assay for human Serotonin, 5-Hydroxytryptamine Receptor 2A (5HT2A) (AID 2283249)
human Serotonin, 5-Hydroxytryptamine Receptor 2A (5HT2A), HTR2A (gene 3356), sequence (P28223 whole entry, looked up): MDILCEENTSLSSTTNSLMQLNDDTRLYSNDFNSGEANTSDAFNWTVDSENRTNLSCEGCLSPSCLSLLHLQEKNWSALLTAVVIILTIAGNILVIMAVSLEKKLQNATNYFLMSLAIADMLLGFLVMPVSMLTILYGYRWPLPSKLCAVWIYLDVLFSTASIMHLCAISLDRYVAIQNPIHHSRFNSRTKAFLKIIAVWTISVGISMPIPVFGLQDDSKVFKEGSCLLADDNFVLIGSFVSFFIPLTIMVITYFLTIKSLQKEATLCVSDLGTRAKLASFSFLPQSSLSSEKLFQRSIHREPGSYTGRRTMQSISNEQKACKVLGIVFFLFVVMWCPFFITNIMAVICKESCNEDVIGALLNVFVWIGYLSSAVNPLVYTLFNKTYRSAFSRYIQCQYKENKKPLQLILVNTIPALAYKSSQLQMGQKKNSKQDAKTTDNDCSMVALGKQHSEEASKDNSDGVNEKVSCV
Outline: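 Human cortex membranes, cell-free radioligand binding; filter-based scintillation read 1.5 h after dosing. Duplicate screen at 25 uM first; displacement of specific binding (loss of signal) versus DMSO.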

[11] = target: bovine Dopamine Receptor (DR), Non-selective Binding, DRD1 (gene 281125) (UniProt Q95136); experiment: NVS_GPCR_bDR_NonSelective: NovaScreen (NVS) G Protein-Coupled Receptor Assay for bovine Dopamine Receptor (DR), Non-selective Binding (AID 2283241)
bovine Dopamine Receptor (DR), Non-selective Binding, DRD1 (gene 281125), sequence (Q95136 whole entry, looked up): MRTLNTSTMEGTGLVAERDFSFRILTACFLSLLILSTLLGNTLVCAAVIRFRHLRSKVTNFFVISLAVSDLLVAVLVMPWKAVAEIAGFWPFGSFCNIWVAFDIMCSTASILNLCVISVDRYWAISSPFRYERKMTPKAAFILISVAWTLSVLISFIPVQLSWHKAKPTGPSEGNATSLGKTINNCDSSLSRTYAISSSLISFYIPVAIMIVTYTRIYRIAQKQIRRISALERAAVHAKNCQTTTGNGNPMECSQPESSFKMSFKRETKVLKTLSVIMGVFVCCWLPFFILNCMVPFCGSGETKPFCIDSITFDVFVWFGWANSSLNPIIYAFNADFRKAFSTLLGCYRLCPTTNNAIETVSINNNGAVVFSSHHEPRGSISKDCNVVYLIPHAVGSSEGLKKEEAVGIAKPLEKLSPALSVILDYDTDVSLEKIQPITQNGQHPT
Outline: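 Bovine striatal membranes; radioligand displacement read by filtration and scintillation counting 1 h after dosing, loss of signal vs DMSO. Screened in duplicate at 25 uM, then concentration-response for hits.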

[12] = target: Adenosine receptor A1 (Bos taurus) (UniProt P28190); experiment: NVS_GPCR_bAdoR_NonSelective: NovaScreen (NVS) G Protein-Coupled Receptor Assay for bovine Adenosine Receptor (AdoR), Non-selective Binding (AID 2283244)
Adenosine receptor A1 (Bos taurus), sequence (P28190 whole entry, looked up): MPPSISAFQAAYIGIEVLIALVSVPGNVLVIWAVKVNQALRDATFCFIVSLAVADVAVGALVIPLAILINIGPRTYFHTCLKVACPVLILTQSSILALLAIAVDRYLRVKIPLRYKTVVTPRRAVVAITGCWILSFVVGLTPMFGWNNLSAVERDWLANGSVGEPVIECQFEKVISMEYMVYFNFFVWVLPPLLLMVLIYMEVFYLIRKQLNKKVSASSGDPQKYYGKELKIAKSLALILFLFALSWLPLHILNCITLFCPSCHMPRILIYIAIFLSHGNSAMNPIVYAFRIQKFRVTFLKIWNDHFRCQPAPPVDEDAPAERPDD
Outline: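 Bovine striatal membranes, radioligand displacement binding, 1 h after dosing, filter-based scintillation counting. Screened in duplicate at 25 uM, then concentration-response up to 50 uM; loss of specific binding relative to DMSO.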

[13] = target: human Adenosine A2a Receptor (AdoRA2a), ADORA2A (gene 135) (UniProt P29274); experiment: NVS_GPCR_hAdoRA2a: NovaScreen (NVS) G Protein-Coupled Receptor Assay for human Adenosine A2a Receptor (AdoRA2a) (AID 2283256)
human Adenosine A2a Receptor (AdoRA2a), ADORA2A (gene 135), sequence (P29274 whole entry, looked up): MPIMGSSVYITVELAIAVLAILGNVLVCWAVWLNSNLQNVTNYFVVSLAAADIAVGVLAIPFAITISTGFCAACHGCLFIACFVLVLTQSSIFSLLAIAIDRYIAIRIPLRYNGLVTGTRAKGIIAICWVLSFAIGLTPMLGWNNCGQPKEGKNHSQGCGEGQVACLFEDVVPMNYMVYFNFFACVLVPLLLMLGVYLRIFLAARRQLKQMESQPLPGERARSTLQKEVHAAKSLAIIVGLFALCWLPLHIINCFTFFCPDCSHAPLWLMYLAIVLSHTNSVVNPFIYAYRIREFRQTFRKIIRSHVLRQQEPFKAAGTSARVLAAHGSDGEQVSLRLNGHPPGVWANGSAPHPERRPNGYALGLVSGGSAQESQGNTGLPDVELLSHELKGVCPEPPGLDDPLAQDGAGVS
Outline: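 Cell-free radioligand binding on membranes from HEK293 expressing the receptor; competitive displacement read 1.5 h after dosing by filter-based scintillation counting. Primary screen in duplicate at 25 uM; actives followed in concentration series, with DMSO as baseline.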

[14] = NVS_GPCR_bNPY_NonSelective: NovaScreen (NVS) G Protein-Coupled Receptor Assay for bovine Neuropeptide Y (NPY) Receptor, Non-selective Binding (AID 2283245)
Outline: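 Bovine hippocampal membranes incubated 1 hour with radioligand and test chemical. Bound ligand measured by filter-based scintillation counting. Single-concentration screen at 25 uM in duplicate, then concentration-response up to 50 uM.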

[15] = target: human Adenosine A1 Receptor (AdoRA1), ADORA1 (gene 134) (UniProt P30542); experiment: NVS_GPCR_hAdoRA1: NovaScreen (NVS) G Protein-Coupled Receptor Assay for human Adenosine A1 Receptor (AdoRA1) (AID 2283254)
Outline: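 Hum. cortical membranes + radioligand, cmpd 1 h; filtration, scintillation count. Readout = decrease vs DMSO. Primary 25 uM dup; hits → conc. series.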

[16] = target: human Adrenergic, Beta 3 Receptor (Adrb3), ADRB3 (gene 155) (UniProt P13945); experiment: NVS_GPCR_hAdrb3: NovaScreen (NVS) G Protein-Coupled Receptor Assay for human Adrenergic, Beta 3 Receptor (Adrb3) (AID 2283262)
human Adrenergic, Beta 3 Receptor (Adrb3), ADRB3 (gene 155), sequence (P13945 whole entry, looked up): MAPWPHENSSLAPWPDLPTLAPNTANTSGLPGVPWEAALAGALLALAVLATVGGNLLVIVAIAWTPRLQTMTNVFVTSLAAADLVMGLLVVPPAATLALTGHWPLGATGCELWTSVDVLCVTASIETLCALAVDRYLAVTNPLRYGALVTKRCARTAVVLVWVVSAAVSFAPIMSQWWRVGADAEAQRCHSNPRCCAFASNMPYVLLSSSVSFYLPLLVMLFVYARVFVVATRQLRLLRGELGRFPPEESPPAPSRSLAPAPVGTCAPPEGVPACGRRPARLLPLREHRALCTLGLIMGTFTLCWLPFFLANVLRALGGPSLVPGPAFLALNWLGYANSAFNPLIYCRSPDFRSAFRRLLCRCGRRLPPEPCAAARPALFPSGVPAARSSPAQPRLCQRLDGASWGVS
Outline: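 Membranes from SK-N-MC cells pretreated with isoproterenol and 8-bromo-cAMP were used in a radioligand competitive displacement binding assay. Binding was read by filter-based scintillation counting 1 hour after dosing. Primary screening was in duplicate at 25 uM, with concentration series in follow-up.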

[17] = tested on: bovine Angiotensin II Receptor Type 2 (AT2), gene 407157; experiment: NVS_GPCR_bAT2: NovaScreen (NVS) G Protein-Coupled Receptor Assay for bovine Angiotensin II Receptor Type 2 (AT2) (AID 2283240)
Outline: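 Radioligand displacement on bovine cerebellar membranes, 1 hour incubation, filter-based scintillation counting; loss of signal vs DMSO. Duplicate single-point screen at 25 uM, then concentration-response to 50 uM maximum.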

[18] = tested on: guinea pig Leukotriene B4 Receptor (LTB4), gene 100379538; experiment: NVS_GPCR_gLTB4: NovaScreen (NVS) G Protein-Coupled Receptor Assay for guinea pig Leukotriene B4 Receptor (LTB4) (AID 2283247)
Outline: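 Radioligand displacement on guinea pig spleen membranes, filter-based scintillation counting 2 h after dosing. Primary duplicate single point at 25 uM; hits over threshold (e.g. 30% inhibition) run in concentration-response up to 50 uM, DMSO baseline.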

[19] = tested on: bovine Histamine 1 Receptor (H1), gene 281231; experiment: NVS_GPCR_bH1: NovaScreen (NVS) G Protein-Coupled Receptor Assay for bovine Histamine 1 Receptor (H1) (AID 2283246)
Outline: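 Radioligand displacement on bovine cerebellar membranes, 1 h after dosing, filter-based scintillation read-out; loss of signal vs DMSO. Duplicate single-concentration screen at 25 uM, then concentration-response up to 50 uM for hits.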

In the case of `CCCCCCCCCCCCCCOS(=O)(=O)O`, the AC50 [1] is reported as 9.7 µM (active), the AC50 [2] is reported as 25 µM (active) and the AC50 [3] is reported as 20.3 µM (active). The AC50 [4] was 39.1 µM (active), the AC50 [5] was 16.5 µM (active) and the AC50 [6] was 5.22 µM (active). For the same compound, the AC50 [7] was 2.99 µM (active), the AC50 [8] was 15.4 µM (active) and the outcome [9] was “inactive”.

In the case of `CC(N)=O`, the outcome [10] is reported as “inactive”.

For `CN(C)C(=O)NC1(c2ccccc2)CCN(CC[C@@]2(c3ccc(F)c(F)c3)CN(C(=O)c3ccccc3)CCO2)CC1`, the AC50 [11] was 6.51 µM (active), the outcome [12] was “inactive” and the AC50 [10] was 13.1 µM (active). The outcome [2] was “inactive” and the AC50 [13] was 23.5 µM (active).

For `CCN(CC)CCOc1ccc(C(=C(Cl)c2ccccc2)c2ccccc2)cc1`, the AC50 [11] was 14.2 µM (active), the AC50 [14] was 30 µM (active) and the AC50 [2] was 4.82 µM (active). For the same compound, the AC50 [3] was 1.46 µM (active), the AC50 [4] was 5.6 µM (active) and the AC50 [15] was 11 µM (active). The AC50 [5] was 3.31 µM (active), the AC50 [13] was 11.6 µM (active) [middle of 4 runs] and the AC50 [7] was 1.58 µM (active). The AC50 [8] was 18.2 µM (active) and the outcome [16] was “inactive”.

In the case of `CCc1cc(C2=C(C(=O)O)N(c3ccccc3C(F)(F)F)S(=O)(=O)c3ccccc32)cc2c1OCO2`, the AC50 [17] is reported as 25 µM (active), the AC50 [18] is reported as 3.48 µM (active) and the AC50 [9] is reported as 16.2 µM (active).

In the case of `CCCCc1nc2cccnc2n1Cc1ccc(-c2ccccc2-c2nnn[nH]2)cc1`, the outcome [17] is reported as “inactive”, the AC50 [18] is reported as 10.9 µM (active) and the outcome [7] is reported as “inactive”. For the same compound, the AC50 [9] was 0.0191 µM (active).

For `O=Cc1ccccc1C=O`, the outcome [18] was “inactive” and the outcome [9] was “inactive”.

With `CO[C@@H]1COCC[C@@H]1N[C@@H]1CC[C@@](C(=O)N2CCc3ncc(C(F)(F)F)cc3C2)(C(C)C)C1` the outcome [19] was “inactive”.

With `O=C(NS(=O)(=O)/C=C/c1cccs1)c1ccc(F)cc1Br` the AC50 [17] was 14.5 µM (active).

For `CN(C)C(=O)NC1(c2ccccc2)CCN(CCC[C@]2(c3ccc(Cl)c(Cl)c3)CCCN(C(=O)c3ccccc3)C2)CC1`, the AC50 [11] was 1.3 µM (active), the outcome [12] was “inactive” and the outcome [14] was “inactive”. For the same compound, the outcome [10] was “inactive”, the AC50 [2] was 5.86 µM (active) and the outcome [3] was “inactive”. For the same compound, the outcome [5] was “inactive” and the outcome [16] was “inactive”.

— PubChem BioAssay (EPA / NIEHS)
